Source: PubChem BioAssay AID1645857 (Buhrlage Lab, Dana-Farber Cancer Institute and Novartis …, 2021)
About 1,400 (3%) of roughly 47,000 compounds were called active. The sample holds actives, similar compounds and a random draw of the others, so the mix is not that of the screen. No stated cut-off is given here; in the data, active means inhibition above about 30%; inactive means the rest.

Target: Ubiquitin carboxyl-terminal hydrolase 28 (Homo sapiens) (UniProt Q96RU2)
Assay: inhibitors of human USP28 deubiquitinase (AID 1645857)
Settings: purified USP28, Ub-rhodamine cleavage fluorescence, 30 min; at 25 µM; active compounds read high

Ubiquitin carboxyl-terminal hydrolase 28 (Homo sapiens), sequence (Q96RU2 whole entry, looked up): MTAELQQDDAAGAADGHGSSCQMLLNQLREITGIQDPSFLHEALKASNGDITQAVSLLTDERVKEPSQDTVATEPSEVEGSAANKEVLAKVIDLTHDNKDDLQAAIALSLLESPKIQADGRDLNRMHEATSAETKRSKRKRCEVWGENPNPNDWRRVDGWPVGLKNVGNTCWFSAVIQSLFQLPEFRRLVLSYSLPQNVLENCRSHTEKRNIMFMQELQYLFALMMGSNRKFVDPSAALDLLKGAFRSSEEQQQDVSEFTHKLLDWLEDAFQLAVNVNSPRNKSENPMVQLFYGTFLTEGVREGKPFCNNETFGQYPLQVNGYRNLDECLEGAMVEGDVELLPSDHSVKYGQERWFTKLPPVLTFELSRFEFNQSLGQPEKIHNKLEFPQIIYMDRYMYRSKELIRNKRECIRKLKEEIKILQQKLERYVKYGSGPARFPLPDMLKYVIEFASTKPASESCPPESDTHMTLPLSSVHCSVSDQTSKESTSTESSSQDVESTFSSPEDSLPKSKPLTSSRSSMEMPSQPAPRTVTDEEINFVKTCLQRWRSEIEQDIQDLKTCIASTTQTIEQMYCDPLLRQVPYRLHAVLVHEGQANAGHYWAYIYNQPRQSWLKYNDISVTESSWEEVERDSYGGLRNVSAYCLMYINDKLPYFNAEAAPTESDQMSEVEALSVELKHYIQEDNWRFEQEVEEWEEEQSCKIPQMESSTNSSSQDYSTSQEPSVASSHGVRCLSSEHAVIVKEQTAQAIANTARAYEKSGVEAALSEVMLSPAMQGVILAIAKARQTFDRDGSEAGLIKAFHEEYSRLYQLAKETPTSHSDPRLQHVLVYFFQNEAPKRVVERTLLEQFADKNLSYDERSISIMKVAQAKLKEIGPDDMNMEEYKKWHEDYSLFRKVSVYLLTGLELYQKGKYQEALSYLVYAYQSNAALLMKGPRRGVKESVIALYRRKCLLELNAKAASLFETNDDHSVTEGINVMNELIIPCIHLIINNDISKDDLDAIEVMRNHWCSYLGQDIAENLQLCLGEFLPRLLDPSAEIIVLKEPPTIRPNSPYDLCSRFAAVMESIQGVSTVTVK

inhibition, active:
Cc1ccc(CNC(=O)CCCn2c(=O)c3sccc3n(CC(=O)OCc3ccccc3)c2=O)cc1 45.6%
Cc1ccc(NC(=O)C2CCN(S(=O)(=O)c3cnc[nH]3)CC2)cc1Cl 39%
N#Cc1cccc(CSc2ncnc(N)n2)c1 39.9%
CC(C)(C)C(=O)Nc1ccc(SCc2nnc(-c3ccccc3)o2)cc1 64%
CC(C)=CCC(O)C1=CC(=O)c2c(O)ccc(O)c2C1=O (stereo unspecified) 93.4%
COc1ccc(-c2[nH]c3ccccc3c2SCCNC(=O)c2ccc(S(=O)(=O)N3CCOCC3)cc2)cc1 32.8%
c1ccc(-c2ccc(NCc3ccc4c(c3)OCO4)nn2)cc1 61.2%

inhibition, inactive:
COc1ccc(C(=O)N2CCc3cc4ccccc4nc32)cc1OC -5.16%
Cc1cc(F)ccc1NC(=O)Cc1n[nH]c(Cc2ccccc2)n1 -17.7%
O=C(CCc1nnc2ccc(N3CCOCC3)nn12)N1CCC(Cc2ccccc2)CC1 3.03%
CC(C)NC(=O)c1csc(-c2ccc(N3CCCC3)nc2)n1 -10%
C=C1Nc2ccccc2C(=O)N1c1cccc(NC(=O)Cc2ccc(F)cc2)c1 2.69%
O=C(NCc1noc(-c2ccccc2)n1)C1CCCC1 -13.9%
O=C(N[C@@H](Cc1ccccc1)C(=O)N1CCc2ccccc2C1)c1cccnc1 5.48%
Cc1ccccc1Nc1nc(N)nc(CSc2ccccc2)n1 -0.136%
COc1ccc(CNC(=O)c2cccc3cccnc23)cc1 4.72%
CCc1cccc(NC(=O)C2CCN(c3ccncc3)CC2)c1 22%
CC(C)(C)c1nn(-c2ccccc2)c2[nH]c(=O)c(CNCCc3ccccc3)cc12 20.3%
CS(=O)(=O)N1CCC2(CC1)CN(C(=O)c1ccc3[nH]ccc3c1)Cc1ccccc1O2 7.47%
N#Cc1ccc(C(=O)N2CCN(c3cc(-c4ccccc4)[nH]n3)CC2)cc1 -11%
CC1CCN(S(=O)(=O)N2CCCC(C(=O)NC3CCN(Cc4ccccc4)CC3)C2)CC1 (stereo unspecified) -8.49%
CCOc1ccccc1OC(=O)c1cc(-c2cc(OC)c(OC)c(OC)c2)nc2ccccc12 -10%
O=C(CCN1C(=O)c2cccnc2Sc2ccccc21)Nc1cc(F)ccc1F 11%
c1cc(CNCc2ccc3c(c2)OCO3)ccn1 -2.19%
CNc1nc2c(c(=O)n1C)CN(C(=O)Nc1ccccc1Oc1ccccc1)CC2 14.2%
O=c1c2c(ncn2C2CCCC2)n(Cc2ccccc2)c(=O)n1Cc1ccccc1 6.37%
